Drawing on PubChem BioAssay (NCI), this text covers growth for nine compounds.

Test systems include SR leukemia; RPMI-8226 leukemia; OVCAR-8 ovarian; OVCAR-5 ovarian; OVCAR-4 ovarian; SK-OV-3 ovarian; IGROV1 ovarian; OVCAR-3 ovarian; HS 578T breast; NCI/ADR-RES ovarian; T-47D breast; BT-549 breast; MDA-MB-435 melanoma; SW-620 colon; HCT-116 colon; HCC-2998 colon; KM12 colon; MCF7 breast.
What all share (assay): NCI-60 one-dose screen, 48 h (100 = growth as untreated, 0 = no growth, -100 = all killed)
Conditions in all cases: 10 µM unless noted

This is part of a sample that, as a whole, favours compounds with a hit. Of some 83,000 tested, about 20% had one in any assay.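 Method: cells in 96-well plates; compound added at one concentration; 48 h incubation; percent growth measured; values under 10 scored active.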 Values without a mark were called inactive. Calls of active or inactive are those of the source.

For the compound `Cc1ccc(SCN2CCN(c3cccc(Cl)c3)CC2)cc1`, the growth was 91.7% in the experiment with SR leukemia; 164% in the experiment with RPMI-8226 leukemia; 110% with OVCAR-8 ovarian; 112% with OVCAR-5 ovarian; 108% in the experiment on OVCAR-4 ovarian; 111% with SK-OV-3 ovarian. For the same compound, the growth was 80.4% with IGROV1 ovarian; 106% with OVCAR-3 ovarian; 111% with HS 578T breast; 98.9% with NCI/ADR-RES ovarian; 86.7% in the experiment with T-47D breast; 62.7% in the experiment with BT-549 breast. The growth is 89.7% with MDA-MB-435 melanoma; 107% with SW-620 colon; 91.6% with HCT-116 colon; 100% in the experiment on HCC-2998 colon; 104% in the experiment on KM12 colon.

As for `Nc1nc2c(c3ncccc13)C(c1ccc(Cl)c(Cl)c1)Cc1ncccc1-2` (configuration not stated), the growth in the experiment on SR leukemia was 0.136% (active); in the experiment with RPMI-8226 leukemia, 15.8%; in the experiment on OVCAR-8 ovarian, 34.2%; in the experiment on OVCAR-5 ovarian, 81.3%; with OVCAR-4 ovarian, 67.6%; with SK-OV-3 ovarian it was 19.7%. In addition, the growth with IGROV1 ovarian was 50.8%; in the experiment with OVCAR-3 ovarian, -8.92% (active); in the experiment with HS 578T breast, 31.5%; with NCI/ADR-RES ovarian, 4% (active); with T-47D breast it was 16%; in the experiment on BT-549 breast, 31.1%. Moreover, the growth in the experiment with MDA-MB-435 melanoma is 6.95% (active); in the experiment with SW-620 colon, 21.7%; with HCT-116 colon, 18.4%; with HCC-2998 colon, 41.7%; with KM12 colon it was 21.5%.

Regarding `CN1CCN(Cc2ccc(NC(=O)c3cncc(C#Cc4cnc(N)c5cccnc45)c3)cc2C(F)(F)F)CC1`, the growth was 15.4% in the experiment with SR leukemia; 18.5% in the experiment with RPMI-8226 leukemia; 29.5% with OVCAR-8 ovarian; 12.5% in the experiment on OVCAR-5 ovarian; 36.8% in the experiment on OVCAR-4 ovarian; -10.9% (active) in the experiment on SK-OV-3 ovarian. The growth in the experiment with IGROV1 ovarian was 7.64% (active); with OVCAR-3 ovarian it was 34.6%; in the experiment with HS 578T breast, -2.09% (active); in the experiment on NCI/ADR-RES ovarian, 87%; in the experiment on T-47D breast it was 26.2%; with BT-549 breast, 38.9%. Further, the growth in the experiment on MDA-MB-435 melanoma was 7.67% (active); with SW-620 colon, 1.78% (active); with MCF7 breast, 26.8%; in the experiment with HCT-116 colon, 3.52% (active); in the experiment on KM12 colon it was 8.81% (active).

Take `CN1CCN(Cc2ccc(NC(=O)c3[nH]ncc3Nc3ncnc4[nH]ccc34)cc2)CC1`: the growth with SR leukemia was -17% (active); in the experiment on RPMI-8226 leukemia, -10.4% (active); in the experiment with OVCAR-8 ovarian, 6.62% (active); with OVCAR-5 ovarian, 11.6%; in the experiment on OVCAR-4 ovarian, -21.7% (active); with SK-OV-3 ovarian, 18.5%. The growth in the experiment on IGROV1 ovarian was 16.4%; with OVCAR-3 ovarian, -57.6% (active); with HS 578T breast, -3.22% (active); in the experiment on NCI/ADR-RES ovarian it was 71.2%; with T-47D breast, 21.7%; with BT-549 breast, -76.2% (active). Further, the growth is 8.18% (active) with MDA-MB-435 melanoma; 5.63% (active) with SW-620 colon; 2.81% (active) with HCT-116 colon; -14.2% (active) in the experiment with HCC-2998 colon; 3.42% (active) in the experiment with KM12 colon.

Consider `Cn1cc(-c2csc(-c3cn(C)c4ncccc34)n2)c2ccccc21`, for which the growth in the experiment with SR leukemia was 9.51% (active); in the experiment with RPMI-8226 leukemia, 22.4%; in the experiment on OVCAR-8 ovarian, 30.2%; in the experiment on OVCAR-5 ovarian, 64.6%; with OVCAR-4 ovarian, 71.6%; in the experiment with SK-OV-3 ovarian, 36.6%. Moreover, the growth in the experiment on IGROV1 ovarian was 42.8%; in the experiment on OVCAR-3 ovarian, -4.76% (active); in the experiment with HS 578T breast, 46%; in the experiment on NCI/ADR-RES ovarian, 22.8%; in the experiment on T-47D breast it was 31.8%; with BT-549 breast it was 22%. Also, the growth was -40.1% (active) with MDA-MB-435 melanoma; 20.7% in the experiment on SW-620 colon; 20.5% with HCT-116 colon; 37.6% in the experiment with HCC-2998 colon; 23.1% in the experiment with KM12 colon.

In the case of `O=C1CC(c2nc3ccccc3[nH]2)CN1C1CCCCC1` (configuration not stated), the growth in the experiment with SR leukemia was 97.4%; with RPMI-8226 leukemia it was 106%; with OVCAR-8 ovarian, 95.2%; with OVCAR-5 ovarian it was 108%; in the experiment on OVCAR-4 ovarian, 102%; with SK-OV-3 ovarian, 101%. The growth with IGROV1 ovarian was 108%; with OVCAR-3 ovarian, 110%; in the experiment on HS 578T breast, 102%; in the experiment with NCI/ADR-RES ovarian, 94.2%; in the experiment on T-47D breast, 95.6%; in the experiment with BT-549 breast, 97.7%. Moreover, the growth in the experiment with MDA-MB-435 melanoma was 107%; with SW-620 colon, 106%; in the experiment with HCT-116 colon it was 109%; in the experiment with KM12 colon it was 107%.

On to `COc1ccc(S(=O)(=O)NCCNc2nccc(-c3c(-c4cccc([N+](=O)[O-])c4)nc4sccn34)n2)cc1`, for which the growth with SR leukemia was 78.4%; in the experiment on RPMI-8226 leukemia, 74%; in the experiment with OVCAR-8 ovarian it was 83.7%; with OVCAR-5 ovarian, 126%; with OVCAR-4 ovarian, 63.1%; in the experiment on SK-OV-3 ovarian, 102%. The growth was 67.3% in the experiment with IGROV1 ovarian; 88.3% in the experiment with OVCAR-3 ovarian; 91.1% with HS 578T breast; 82% with NCI/ADR-RES ovarian; 44.4% with T-47D breast; 72.1% with BT-549 breast. The growth with MDA-MB-435 melanoma is 77.9%; in the experiment with SW-620 colon, 128%; with MCF7 breast, 61.3%; in the experiment on HCT-116 colon it was 90%; in the experiment with KM12 colon it was 44.8%.

As for `CCCCCCCCCC(=O)Oc1ccc(/C(=C(/C)c2ccccc2)c2ccc(OCCN3CCCC3)cc2)cc1`, the growth was -25.7% (active) with SR leukemia; -21.8% (active) in the experiment on RPMI-8226 leukemia; 54.5% in the experiment with OVCAR-8 ovarian; 54.4% in the experiment with OVCAR-5 ovarian; 32.6% in the experiment on OVCAR-4 ovarian; 33.9% with SK-OV-3 ovarian. For the same compound, the growth in the experiment with IGROV1 ovarian was 44.6%; with OVCAR-3 ovarian, 42.9%; in the experiment on HS 578T breast, 11.9%; in the experiment on NCI/ADR-RES ovarian, 28%; with T-47D breast it was 3.1% (active); in the experiment on BT-549 breast it was 24.5%. The growth with MDA-MB-435 melanoma was -59% (active); in the experiment on SW-620 colon it was -21.9% (active); in the experiment with HCT-116 colon, 15.8%; with HCC-2998 colon, -11.2% (active); in the experiment with KM12 colon, 15.2%.

For `Cc1cc2cc3cc(C)c(N(C)C)cc3[n+](C)c2cc1N(C)C`, the growth was 76.9% in the experiment with SR leukemia; 4.78% (active) in the experiment on RPMI-8226 leukemia; 23.4% in the experiment on OVCAR-8 ovarian; 63.4% in the experiment on OVCAR-5 ovarian; 38.5% with OVCAR-4 ovarian; 20.2% with SK-OV-3 ovarian. Besides, the growth is -3.39% (active) with IGROV1 ovarian; -7.45% (active) in the experiment with OVCAR-3 ovarian; 33.1% in the experiment with HS 578T breast; 78.4% with NCI/ADR-RES ovarian; 16.4% with T-47D breast; -28.7% (active) in the experiment with BT-549 breast. Further, the growth was 35.3% in the experiment on MDA-MB-435 melanoma; 14.6% with SW-620 colon; 14% with MCF7 breast; 12.6% with HCT-116 colon; 3.5% (active) with KM12 colon.
